Results reported in PubChem BioAssay.
A number with no mark means an inactive call.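 Rule for the calls, unless noted: active = RAM network inhibition above 8.4% in each of two replicates, 3 SD over the compound average; inconclusive = above 8.4% inhibition in only one replicate; inactive = 8.4% inhibition or less in each replicate.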

Test: inhibitors of the yeast RAM network, pilot screen, dse1pr::URA3 reporter, 5-FOA selection (AID 869;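 active = inhibition over a set limit, the all-compound mean plus 3 SD, in both replicate runs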;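 note: 0% = DMSO wells with no growth and 100% = 10 µM 1-NA-PP1 with full growth; RAM network block rescues cells from 5-FOA so hits raise OD615 growth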)
Details: S. cerevisiae dse1pr::URA3 5-FOA growth, OD615, 2 d; at 10 µM; hits give high values; strain carries analog-sensitive mutant Cbk1 kinase
Work on `CC(C)CC(NS(=O)(=O)c1ccc2c(c1)oc(=O)n2C)C(=O)NCc1cccnc1` (stereo not drawn) yielded an inhibition of 1.82%. Compound `Cc1csc2ncc(C(=O)NCc3ccccn3)c(=O)n12` has an inhibition of 1.58%. Work on `O=S(=O)(c1ccccc1)N1CCN(C2CCN(Cc3ccccc3)CC2)CC1` yielded an inhibition of 0.155%. `C=CCn1c(SCC(=O)Nc2cc(C)nn2-c2ccccc2)nnc1C1CCCCC1` showed an inhibition of 0.165%. For `Cc1ccc(C)c(N2CCN(C(=O)c3cc4ccccc4oc3=O)CC2)c1`, the inhibition was 1.18%. For `COc1cc2c(cc1OC)C1=C(C#N)CN(C3CCCCC3)CN1CC2`, the inhibition was 2.15%. Work on `Cn1c(=O)oc2cc(S(=O)(=O)N3CCCC3)ccc21` yielded an inhibition of 0.645%. `CC(=O)Nc1ccc(NC2(C)C(=O)c3ccccc3C2=O)cc1` showed an inhibition of 1.94%. `COc1cccc(-c2nc(CS(=O)CC(=O)NCc3ccccc3Cl)c(C)o2)c1` (stereo not drawn) gave an inhibition of 0.79%. `CC(=O)c1ccc(C(=O)Nc2ccc(N3CCOCC3)cc2)cc1` gave an inhibition of 0.45%. Compound `CCOC(=O)N1CCC(N2C(=O)c3ccc(C(=O)NCc4ccc(F)cc4)cc3C2=O)CC1` has an inhibition of 3.25%. `Cc1ccccc1Cn1c(=O)[nH]c2ccccc21` gave an inhibition of 1.9%. Work on `Cc1c(C#N)c2ccccc2n1CC(=O)NCCc1c[nH]c2ccccc12` yielded an inhibition of 3.73%. With `CCOC(=O)c1sc(NC(=O)c2ccc(Cl)s2)cc1C` the inhibition was 2.33%. Work on `COc1ccc(OC)c(NC(=O)c2c(NC(=O)CNCc3ccco3)sc3c2CCC3)c1` yielded an inhibition of 1.28%. `CCCOc1ccc(N2C(=O)CC(N3CCN(c4ccccc4F)CC3)C2=O)cc1` (stereo not drawn) showed an inhibition of 0.125%. `CC(=O)Nc1nonc1-c1nc2ccccc2n1Cc1nnc(C)o1` showed an inhibition of 2.09%. Compound `Cc1ccsc1C1NC(=O)c2c(sc3c2CCN(C)C3)N1` (stereo not drawn) has an inhibition of 1.37%. Work on `O=S(=O)(c1ccccc1)n1ccc2ccccc21` yielded an inhibition of 0.255%. `CCCS(=O)(=O)N1CCn2c(nc3ccccc32)C1` gave an inhibition of 2.19%. In the case of `Cc1ccc(C2/C(=C(/O)c3ccccc3)C(=O)C(=O)N2CCN2CCOCC2)o1` (stereo not drawn), the inhibition is reported as 0.095%. `CC(NC(=O)Cc1ccccc1)c1nc2ccccc2[nH]1` (stereo not drawn) gave an inhibition of 0.08%. With `CCOC(=O)/C=C/S(=O)(=O)c1ccc(NC(C)=O)cc1` the inhibition was 0.03%. Work on `COc1ccc2oc(-c3ccccc3)c(C(=O)N3CCOCC3)c2c1` yielded an inhibition of 1.52%. With `COc1ccccc1NC(=O)NCCN1C(=O)C2C3C=CC(C3)C2C1=O` (stereo not drawn) the inhibition was 1.71%. With `CCOC(=O)c1oc2cc(O)ccc2c(=O)c1-c1ccccc1OC` the inhibition was -0.595%. `CC(=O)NC(CCS(C)(=O)=O)C(=O)Nc1ccc(Oc2ccccc2)cc1` (stereo not drawn) showed an inhibition of 1.69%. In the case of `O=C(NCc1ccncc1)C(F)(F)C(F)(F)C(=O)NCc1ccncc1`, the inhibition is reported as 1.33%. With `COc1ccc(Cl)cc1N1C(=O)C2CCCN2C1c1ccccc1F` (stereo not drawn) the inhibition was 1.41%. In the case of `COc1ccc(C)cc1NC(=O)c1cnc2scc(C)n2c1=O`, the inhibition is reported as 3.21%. For `CC(C)Cn1c(CNC(=O)c2ccccc2)nc2ccccc21`, the inhibition was 0.785%. Compound `Cc1cccc(Nc2ncnc3nc[nH]c23)c1` has an inhibition of 2.31%. `COCCn1c(SCCN2CCOCC2)nc2c1c(=O)[nH]c(=O)n2C` showed an inhibition of 1.45%. For `CSCCC(/C(O)=C(\C#N)c1nc2ccccc2[nH]1)N1C(=O)c2ccccc2C1=O` (stereo not drawn), the inhibition was 2.82%. `Cc1sc2nc(SC(C)C)nc(N)c2c1C` gave an inhibition of 1.69%. Work on `O=C(O)C1C2C=CC(C2)C1C(=O)OCC1CCCO1` (stereo not drawn) yielded an inhibition of 0.865%. For `O=C(OCCN(C1=NS(=O)(=O)c2ccccc21)c1ccc(Cl)cc1)c1ccco1`, the inhibition was 1.44%. Compound `Brc1ccc(-c2noc(COc3ccc4c(c3)CCC4)n2)o1` has an inhibition of 1.22%. In the case of `CCOC(=O)N1CCC(Nc2cc(C)nc3c(-c4ccccc4OC)c(C)nn23)CC1`, the inhibition is reported as 0.325%.

Test: RAM signaling pathway blockade in yeast – S. cerevisiae, Pdr1DBD-CYC8 efflux-inhibited sensitized strain, primary screen (AID 1298);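 note: 0% = DMSO untreated cells without growth and 100% = 10 µM 1-NA-PP1 full growth; higher means more yeast growth rescued from 5-FOA killing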
Details: S. cerevisiae cbk1-as DSE1-URA3 strain, 5-FOA growth OD615, 2 d; at 50 µM; hits give high values
Work on `CC(C)CC(NS(=O)(=O)c1ccc2c(c1)oc(=O)n2C)C(=O)NCc1cccnc1` (stereo not drawn) yielded an RAM network inhibition of 0.99%. Work on `Cc1csc2ncc(C(=O)NCc3ccccn3)c(=O)n12` yielded an RAM network inhibition of 1.6%. `O=S(=O)(c1ccccc1)N1CCN(C2CCN(Cc3ccccc3)CC2)CC1` showed an RAM network inhibition of 2.72%. `C=CCn1c(SCC(=O)Nc2cc(C)nn2-c2ccccc2)nnc1C1CCCCC1` showed an RAM network inhibition of 3.38%. With `Cc1ccc(C)c(N2CCN(C(=O)c3cc4ccccc4oc3=O)CC2)c1` the RAM network inhibition was 3.38%. With `COc1cc2c(cc1OC)C1=C(C#N)CN(C3CCCCC3)CN1CC2` the RAM network inhibition was 3.92%. `Cn1c(=O)oc2cc(S(=O)(=O)N3CCCC3)ccc21` showed an RAM network inhibition of 0.66%. For `CC(=O)Nc1ccc(NC2(C)C(=O)c3ccccc3C2=O)cc1`, the RAM network inhibition was 1.23%. `COc1cccc(-c2nc(CS(=O)CC(=O)NCc3ccccc3Cl)c(C)o2)c1` (stereo not drawn) gave an RAM network inhibition of 10%. `CC(=O)c1ccc(C(=O)Nc2ccc(N3CCOCC3)cc2)cc1` gave an RAM network inhibition of 2.61%. With `CCOC(=O)N1CCC(N2C(=O)c3ccc(C(=O)NCc4ccc(F)cc4)cc3C2=O)CC1` the RAM network inhibition was 8.97%. For `Cc1ccccc1Cn1c(=O)[nH]c2ccccc21`, the RAM network inhibition was 4.55%. For `Cc1c(C#N)c2ccccc2n1CC(=O)NCCc1c[nH]c2ccccc12`, the RAM network inhibition was 8.41%. With `CCOC(=O)c1sc(NC(=O)c2ccc(Cl)s2)cc1C` the RAM network inhibition was 5.22%. `COc1ccc(OC)c(NC(=O)c2c(NC(=O)CNCc3ccco3)sc3c2CCC3)c1` gave an RAM network inhibition of 7.95%. Compound `CCCOc1ccc(N2C(=O)CC(N3CCN(c4ccccc4F)CC3)C2=O)cc1` (stereo not drawn) has an RAM network inhibition of 7.05%. For `CC(=O)Nc1nonc1-c1nc2ccccc2n1Cc1nnc(C)o1`, the RAM network inhibition was 1.99%. In the case of `Cc1ccsc1C1NC(=O)c2c(sc3c2CCN(C)C3)N1` (stereo not drawn), the RAM network inhibition is reported as -0.83%. Work on `O=S(=O)(c1ccccc1)n1ccc2ccccc21` yielded an RAM network inhibition of 6.25%. Work on `CCCS(=O)(=O)N1CCn2c(nc3ccccc32)C1` yielded an RAM network inhibition of 2.93%. `Cc1ccc(C2/C(=C(/O)c3ccccc3)C(=O)C(=O)N2CCN2CCOCC2)o1` (stereo not drawn) showed an RAM network inhibition of -0.05%. In the case of `CC(NC(=O)Cc1ccccc1)c1nc2ccccc2[nH]1` (stereo not drawn), the RAM network inhibition is reported as 3.75%. In the case of `CCOC(=O)/C=C/S(=O)(=O)c1ccc(NC(C)=O)cc1`, the RAM network inhibition is reported as 5.29%. Work on `COc1ccc2oc(-c3ccccc3)c(C(=O)N3CCOCC3)c2c1` yielded an RAM network inhibition of 5.28%. `COc1ccccc1NC(=O)NCCN1C(=O)C2C3C=CC(C3)C2C1=O` (stereo not drawn) showed an RAM network inhibition of 5.38%. `CCOC(=O)c1oc2cc(O)ccc2c(=O)c1-c1ccccc1OC` gave an RAM network inhibition of 5.56%. `CC(=O)NC(CCS(C)(=O)=O)C(=O)Nc1ccc(Oc2ccccc2)cc1` (stereo not drawn) showed an RAM network inhibition of 5.21%. With `O=C(NCc1ccncc1)C(F)(F)C(F)(F)C(=O)NCc1ccncc1` the RAM network inhibition was 1.22%. `COc1ccc(Cl)cc1N1C(=O)C2CCCN2C1c1ccccc1F` (stereo not drawn) gave an RAM network inhibition of 1.3%. `COc1ccc(C)cc1NC(=O)c1cnc2scc(C)n2c1=O` showed an RAM network inhibition of 3.95%. In the case of `CC(C)Cn1c(CNC(=O)c2ccccc2)nc2ccccc21`, the RAM network inhibition is reported as -0.78%. For `Cc1cccc(Nc2ncnc3nc[nH]c23)c1`, the RAM network inhibition was 3.11%. Work on `COCCn1c(SCCN2CCOCC2)nc2c1c(=O)[nH]c(=O)n2C` yielded an RAM network inhibition of 5.47%. `CSCCC(/C(O)=C(\C#N)c1nc2ccccc2[nH]1)N1C(=O)c2ccccc2C1=O` (stereo not drawn) showed an RAM network inhibition of 7.67%. Work on `Cc1sc2nc(SC(C)C)nc(N)c2c1C` yielded an RAM network inhibition of 4.8%. In the case of `O=C(O)C1C2C=CC(C2)C1C(=O)OCC1CCCO1` (stereo not drawn), the RAM network inhibition is reported as 1.34%. Compound `O=C(OCCN(C1=NS(=O)(=O)c2ccccc21)c1ccc(Cl)cc1)c1ccco1` has an RAM network inhibition of 4.02%. Compound `Brc1ccc(-c2noc(COc3ccc4c(c3)CCC4)n2)o1` has an RAM network inhibition of 4.46%. With `CCOC(=O)N1CCC(Nc2cc(C)nc3c(-c4ccccc4OC)c(C)nn23)CC1` the RAM network inhibition was 4.72%.
